Pf growth 48h – P. falciparum growth inhibition at 48 hours (one generation). P. falciparum luciferase growth in erythrocytes, 48 h. Potency, µM (top dose mostly 28.7 µM), inactives show top-dose activity change, negative = inhibition, actives largely listed as inhibitors. 310,000 compounds, 5.9% hits. AID 504832; also: % is scaled to controls: 0 for no effect and ±100 for the full control effect
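First compound was added to culture medium, then infected red cells at 0.1% parasitemia and 2% hematocrit (final). After incubation at 37 C under 5% CO2, luciferase detection reagent was dispensed and light output recorded.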
Pf growth 96h – P. falciparum growth inhibition at 96 hours. P. falciparum luciferase reporter growth, 96 h. 320,000 compounds, 6.9% hits. AID 504834. Potency, µM (titrated, usually from 28.7 µM), for inactives: at the top dose activity change, negative = inhibition, hits mostly inhibitors; also: % is scaled to controls: 0 for no effect and ±100 for the full control effect
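Two parasite generations (96 h, 37 C, 5% CO2) of compound exposure in infected erythrocytes (0.05% parasitemia, 2% hematocrit). Luciferase-reporter P. falciparum; decreased luminescence indicates inhibited growth, aimed at apicoplast-acting delayed death.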
SARS PLpro yeast – blocks SARS-CoV papain-like protease in a yeast assay; S. cerevisiae expressing SARS-CoV PLpro, growth rescue; Potency, µM (series often up to 32.9 µM), without a hit: at the top dose activity, positive = growth rescue, usual class: activators; 330,000 compounds, 0.19% hits; calls by dose curve; also: 0% is about no effect; nearly all actives have a fitted effect of over 55% in size
Sm TGR inh – blocks Schistosoma mansoni thioredoxin glutathione reductase; purified TGR, DTNB reduction, TNB absorbance 405 nm; Potency, µM (series often up to 114 µM), inactives show at the highest dose activity change, negative = inhibition, usual class: inhibitors; 360,000 compounds, 3% hits; AID 485364; also: % is scaled to controls: 0 for no effect and ±100 for the full control effect; nearly all actives have a fitted effect of over 60% in size
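TGR 20 nM + NADPH 100 uM (dispensed conc.), cpd preinc 15 min RT; start with NADPH (500 uM addition) then DTNB (15 mM addition). Kinetic TNB absorbance, 405 nm filter. Four-parameter Hill fit across titration.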
* hit, by the source's call; ? = inconclusive; · = no result given; [ ] = remark or other dose. This is a sample that favours compounds with a hit; in the whole collection about 12% have one here. Unless noted, calls follow the shape of the dose curve; as a rule, active = well fitted curve in the direction sought with a large enough effect; inconclusive = small, poorly fitted or top-dose-only effect, or another doubt; inactive = no such curve, though single readings can be large; an effect the other way counts as inactive or inconclusive. Potency is read from the fitted curve at half-maximal effect.

SMILES | Pf growth 48h | Pf growth 96h | SARS PLpro yeast | Sm TGR inh
O=C(N/N=C/c1ccc([N+](=O)[O-])o1)C1CC1 | 0.0% | 4.15µM* | 1.9% | ?
COC(=O)c1sc2cccc(F)c2c1S(=O)(=O)Nc1cc(C)c(Cl)cc1OC | · | · | · | 0.3%
COc1ccc(C[C@H]2CN3C(=NC[C@@H]3Cc3ccc(O)cc3)N2C[C@H](C)NC(=O)CCC2CCCCC2)cc1 | 2.08µM* | 0.928µM* | 0.0% | -4.6%
CSc1nc(Sc2ccccc2)c2ccccc2n1 | -19.4% | -8.0% | -4.9% | 3.0%
CCOC(=O)c1cn(CC)c2cc(Cl)c([N+](=O)[O-])cc2c1=O | 13.1µM* | ? | -0.6% | -17.4%
COc1ccc(C(=O)NCc2cccc(Cl)c2)cc1S(=O)(=O)N1CCOCC1 | ? | -4.9% | -4.8% | -13.4%
N#Cc1ccc(C(CC(=O)O)N2Cc3ccccc3C2=O)cc1 (centres undefined) | 2.2%[0.00184 µM] | 26.5% | -0.1% | 0.1%
COCCCn1c(C)cc(C(=O)CN2c3cccc4cccc(c34)S2(=O)=O)c1C | ? | ? | -2.1% | 22.4µM*
COc1cc(CCCN2C(N)=NC[C@@H]2Cc2ccc(O)cc2)cc(OC)c1OC | ? | 2.33µM* | 0.4% | 4.0%
COCCN(Cc1cn[nH]c1-c1ccc2cc(OC)ccc2c1)C(C)C | 14.5% | 11.7µM* | 0.4% | -1.1%
Cc1[nH]n2c(=O)cc(-c3ccc(Cl)cc3)nc2c1-c1ccccc1 | · | · | · | -8.3%
CN(C(=O)/C=C/c1ccc([N+](=O)[O-])s1)c1ccccc1 | ? | ? | -1.9% | 11.2µM*
CCc1nnc(NC(=O)c2nc(S(=O)(=O)Cc3ccc(C)cc3)ncc2Cl)s1 | 6.0% | ? | 6.0% | 31.6µM*
O=C(O)c1ccc(N=Nc2c(O)[nH]c3ccc(Br)cc23)cc1 | ? | 5.22µM* | -1.5% | 2.9%
CCCn1c(N)c(C(=O)CSc2nc(N)cc(=O)[nH]2)c(=O)n(C)c1=O | ? | 4.65µM* | -2.9% | -8.8%
Cc1nn(C)c(C(=O)Nc2ccn(Cc3c(F)c(F)cc(F)c3F)n2)c1[N+](=O)[O-] | -3.9% | · | 6.6% | 0.6%
Cc1ccc(NS(=O)(=O)c2ccc3c(c2)CCC(=O)N3)cc1C | 5.8% | -31.8% | 2.5% | -1.1%
Cc1ccc2ccc3cccc4ccc1c2c34 | 22.7% | 50.9% | -1.0% | -2.9%
O=C(c1ccc([N+](=O)[O-])cc1)N(Cc1ccco1)c1ccccn1 | · | · | · | 5.4%
COc1ccc(N2CCN(Cc3cc(=O)oc4ccc(C)cc34)CC2)cc1 | · | ? | -7.3% | -19.7%
COC(=O)c1ccccc1NC(=O)c1nc(S(=O)(=O)Cc2ccccc2)ncc1Cl | 18.4% | ? | -7.2% | 2.82µM*
CCn1c(=S)sc2c(=O)n(CC(=O)NCCCc3ccccc3)c(C)nc21 | 32.7% | 20.8% | 1.5% | -14.0%
COc1cc(NC(=O)CCc2nnc3ccc(N4CCC5(CC4)OCCO5)nn23)cc(OC)c1 | -14.2% | ? | 26.9% | 1.8%
CCOC(=O)/C=C/C(=O)Nc1ccccc1-c1ccccc1NC(=O)/C=C/C(=O)OCC | 4.65µM* | ? | -4.5% | 12.6µM*
COc1ccc(N=c2oc3cc(O)ccc3cc2C(=O)Nc2ccccn2)cc1OC | 4.65µM* | -10.5% | 0.5% | -8.6%
SMILES | Pf growth 48h | Pf growth 96h | SARS PLpro yeast | Sm TGR inh
OCC[n+]1c2ccccc2nc2ccc(N3CCOCC3)cc21 | 0.329µM* | 0.262µM* | -3.1% | ?
CSc1cccc(Nc2cc(C(=O)NCCCN(C)c3ccccc3)c3ccccc3n2)c1 | · | · | · | 6.1%
CCc1cnc2c(c1SCC(=O)c1ccc(Cl)cc1)c(=O)n(C)c(=O)n2C | · | · | · | 5.2%
CN1CC(c2ccc(Cl)c(Cl)c2)[C@@]2(COc3ccccc3C2=O)[C@@]12C(=O)Nc1ccccc12 (some centres undefined) | 3.29µM* | 2.08µM* | 2.0% | 0.2%
CCn1nc(C)cc1-c1nnc(SCC(=O)Nc2ccccc2)n1CCCOC | 27.1% | -4.1% | -2.8% | 4.9%
COc1ccc(C2CN=NC23CCCc2ccccc2C3=O)cc1 (centres undefined) | 3.7µM* | 2.62µM* | -14.7% | 9.3%
O=C(Cc1ccccc1)OCCN1CCOCC1 | 7.2% | ? | 22.0% | 6.0%
CCc1ccc2[nH]cc(C(=O)OCCOC)c(=O)c2c1 | 1.47µM* | 10.4µM* | -4.1% | ?
O=C(O)COCC(=O)N1CCCN(c2ccc(C(F)(F)F)cn2)CC1 | 0.1% | 24.5% | -1.5% | 39.8µM*
COc1ccc(C(CNC(=O)c2cc3c(s2)CCC(C)C3)N2CCOCC2)cc1 (centres undefined) | 11.7µM* | ? | -2.3% | -3.6%
COc1cccc(NC(=O)Cn2c(=O)n(CCCCC(=O)NCc3ccccc3Cl)c(=O)c3ccccc32)c1 | · | · | · | -1.1%
COc1cc(C(=O)N(CCCN(C)C)c2nc3c(OC)cccc3s2)cc(OC)c1OC | · | · | · | -9.2%
CCNC(=O)/C(C#N)=C/c1c(N2CCOCC2)nc2ccccn2c1=O | 52.7% | 60.2% | 5.1% | -2.7%
CCOC(=O)C1CCN(c2cc3c(cc2NC(=O)c2ccc(OC)c(OC)c2)n(C)c(=O)n3C)CC1 | 8.28µM* | ? | -1.5% | -21.0%
Cc1ccc(C)c2sc(N3CCN(C(=O)c4ccc([N+](=O)[O-])o4)CC3)nc12 | 0.828µM* | 0.329µM* | -1.3% | -16.0%
COC(=O)CNC(=O)C1CCN(S(=O)(=O)c2cccc3nsnc23)CC1 | 16.6% | 13.1µM* | ? | -11.2%
CCC(=O)Nc1sc2c(c1C(=O)Nc1ccc(Br)cc1)CCCCC2 | · | · | · | -23.1%
COCCCNC(=O)CCc1nc2cccnc2n1Cc1ccccc1 | 31.0% | 8.28µM* | 4.0% | 7.9%
COc1ccc(C2(O)C(=O)Nc3ccc(C)cc32)cc1OC (centres undefined) | -8.3% | ? | 0.6% | 10.5%
CCCCCc1c(C)nc(NCc2ccccc2)[nH]c1=O | 2.08µM* | · | -2.8% | -6.8%
COc1ccc(C(c2c(C)n(C)n(-c3ccccc3)c2=O)c2c(C)n(C)n(-c3ccccc3)c2=O)c(OC)c1OC | ? | 10.4µM* | 0.4% | -18.8%
CC(=O)OCCNc1cc(N2CCN(C)CC2)c2noc3c2c1C(=O)c1ccccc1-3 | ? | 31.0% | -35.4% | -23.3%
O=S(=O)(c1cccs1)N1CCC2(CC1)OCCO2 | ? | 13.1µM* | 8.9% | -1.1%
CC(C)OCCCN1C(=O)c2[nH]nc(-c3ccccc3O)c2C1c1ccccc1F (centres undefined) | · | · | · | 6.1%
COc1ccc(C2=NOC(C(=O)N3CCOCC3)C2)cc1OC (centres undefined) | 108.9% | 108.7% | 7.5% | 7.6%
